From PubChem BioAssay (NCATS)
Results filed as inconclusive are left out. The source made the active and inactive calls. Calls come from the whole dose curve; as a rule, active = well fitted inhibition curve with a large enough effect; inconclusive = small, poorly fitted or top-dose-only effect; inactive = no such curve, though single readings can be large or run the other way.

target: Retinaldehyde dehydrogenase 3 (Homo sapiens) (UniProt P47895); assay: qHTS for Inhibitors of the Aldehyde Dehydrogenase Family (ALDH1A3) Confirmatory screens (AID 2061311); conditions: ALDH inhibition qHTS; series mostly up to 46 µM; activity change, negative = inhibition: at the top concentration; note: nearly all actives have a fitted effect of over 60% in size
% is set by controls: 0 for no effect and ±100 for the full control effect; potency is the fitted concentration of half-maximal effect.

**Q.** With `O=C(Cn1cnc2onc(-c3ccc(Cl)cc3)c2c1=O)Nc1ccc(F)cc1` as the compound, how does the “activity change, negative = inhibition” value read?
**A.** The value was -20.8% (inactive).

**Q.** With `O=c1c2cnn(-c3ccc(Cl)cc3)c2ncn1Cc1cccc(C(F)(F)F)c1` as the compound, how does the “outcome” value read?
**A.** Its value is “inactive”.

**Q.** `COc1cc(F)ccc1-c1cnc2n[nH]c(-c3sccc3C)c2n1` was tested. Which “outcome” value did it give?
**A.** Its value is “inactive”.

**Q.** For `O=C(CCc1ccccc1)Nc1ccc([C@@H](O)[C@H]2COCC(=O)N2Cc2ccncc2)cc1`, which “activity change, negative = inhibition” value is on record?
**A.** The value was 0.496% (inactive).

**Q.** For `O=C(c1ccccc1O)N(Cc1ccco1)Cc1ccco1`, which Potency is on record?
**A.** The Potency was 12.7 µM (active).

**Q.** Which Potency does the source give for `COc1ccc(-c2nc3ccccc3c(=O)n2Cc2ccccc2)cc1OCc1ccc(NC(C)=O)cc1` here?
**A.** The Potency was 22.5 µM (active).

**Q.** Which “activity change, negative = inhibition” value does the source give for `O=C(CSc1nc2ncccc2[nH]1)Nc1cc(F)ccc1F` here?
**A.** Its value is -23.4% (inactive).

**Q.** How did the “activity change, negative = inhibition” value turn out when `CCOc1ccc(NC(=O)Nc2cc3c(cc2N2CCCCC2)n(C)c(=O)n3C)cc1` was run?
**A.** Its value is -43.3% (inactive).

**Q.** Which “activity change, negative = inhibition” value does the source give for `Cc1cc2ncc(C(=O)NCCc3ccccc3F)cn2n1` here?
**A.** Its value is -13.1% (inactive).

**Q.** How did the “outcome” value turn out when `c1cnc(-c2noc(-c3nc(-c4ccc5c(c4)OCO5)no3)n2)cn1` was run?
**A.** The value was “inactive”.

**Q.** For `O=C(Nc1ccccc1Cl)c1nc2cccnc2n(Cc2ccccc2)c1=O`, which “activity change, negative = inhibition” value is on record?
**A.** The value was -11% (inactive).

**Q.** For `CCc1nn2c(=O)c(S(=O)(=O)Nc3ccc(C)cc3C)c(C)nc2s1`, which “activity change, negative = inhibition” value is on record?
**A.** Its value is 2.23% (inactive).

**Q.** For `COCCNC(=O)c1cc(-c2ccc(OC)cc2)nc2c1c(C)nn2-c1ccccc1`, which Potency is on record?
**A.** Its Potency is 25.1 µM (active).

**Q.** With `CNCc1ccc(N2CCCC2)cc1` as the compound, how does the “activity change, negative = inhibition” value read?
**A.** The value was -10.3% [at 85.7 µM] (inactive).

**Q.** `CCOc1ccccc1NC(=O)Nc1cc(C(=O)NCc2ccc(C)cc2)ccc1N1CCCC1` was tested. Which “activity change, negative = inhibition” value did it give?
**A.** Its value is 1.94% (inactive).

**Q.** With `COc1ccccc1-n1c(=O)c(C(=O)NC(C)C)nc2cccnc21` as the compound, how does the “outcome” value read?
**A.** The value was “inactive”.

**Q.** Which “activity change, negative = inhibition” value does the source give for `CCc1nn2c(=O)c(S(=O)(=O)Nc3ccc(Cl)cc3)c(C)nc2s1` here?
**A.** Its value is -3.82% (inactive).
